# Assay outcomes: PubChem, Broad Institute
# miR-122 inh: activators of miR-122 sensor in Huh7 cells. Huh7 psiCHECK-miR122 Renilla luciferase sensor, 48 h. activation, % at 12.5 µM. hit rate 0.14% among 340,000;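 active = mean activation of 30% or more, with every replicate also reaching 30%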;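 note: 0% = median of neutral control wells and 100% = median of positive control wells; higher luciferase signal means stronger suppression of miR-122 activity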
# * hit, by the source's call. This is one part of a sample in which hits are shown more often than they occur.
SMILES,miR-122 inh
COc1cccc(CNC(=O)C[C@@H]2CC[C@H]3[C@H](COc4ccc(NC(C)=O)cc4C(=O)N3C)O2)c1,37*
C[C@H](O)C#Cc1ccc2c(c1)O[C@H](CN(C)C(=O)c1ccncc1)[C@H](C)CN([C@H](C)CO)S2(=O)=O,14
C[C@@H]1CN([C@@H](C)CO)C(=O)c2cccc(NC(=O)Nc3ccccc3)c2O[C@H]1CN(C)Cc1ccc(C(F)(F)F)cc1,-115
CNC[C@H]1Oc2cc(C#Cc3cccc(F)c3)ccc2S(=O)(=O)N([C@@H](C)CO)C[C@H]1C,-5
O=C(Nc1ccccc1F)N1[C@H](CO)[C@@H]2c3ccccc3NC[C@@H]21,42*
Cc1ccc(S(=O)(=O)N(C)C[C@@H]2Oc3ncc(C#CCC(C)C)cc3C(=O)N([C@H](C)CO)C[C@@H]2C)cc1,-7
C[C@@H]1CN([C@@H](C)CO)C(=O)c2cc(/C=C/c3ccccc3)cnc2O[C@@H]1CN(C)C(=O)C1CCOCC1,-4
COc1cccc(C#Cc2cnc3c(c2)C(=O)N([C@@H](C)CO)C[C@@H](C)[C@H](CN(C)C(=O)C2CCCCC2)O3)c1,5
C[C@H](CO)N1C[C@H](C)[C@H](CN(C)CC2CCOCC2)Oc2ncc(C#Cc3cccc(F)c3)cc2C1=O,-7
COc1ccc(NS(=O)(=O)c2ccc(N3CCOCC3)c(NC(=O)c3ccc(F)cc3)c2)cc1,-179
CO[C@H]1CN(C)C(=O)c2ccc(NS(=O)(=O)c3ccc(C)cc3)cc2OC[C@H](C)N(C)C[C@H]1C,5
CN(Cc1ccccc1)S(=O)(=O)c1ccc(NC(=S)NC(=O)C2CCCC2)cc1,-124
C[C@H](CO)N1C[C@H](C)[C@H](CN(C)CC2CCCCC2)Oc2c(NC(=O)C3CCOCC3)cccc2C1=O,-104
C[C@@H]1CN([C@H](C)CO)S(=O)(=O)c2ccc(C#Cc3ccncc3)cc2O[C@@H]1CN(C)C(=O)C1CCCCC1,19
COCC#Cc1cnc2c(c1)C(=O)N([C@@H](C)CO)C[C@H](C)[C@@H](CN(C)C(=O)Nc1c(C)noc1C)O2,-15
Cc1ccc(S(=O)(=O)N(C)C[C@@H]2Oc3cc(-c4cccc(F)c4)ccc3S(=O)(=O)N([C@@H](C)CO)C[C@H]2C)cc1,9
C=CCNC(=S)NNC(=O)Cn1c(-c2ccccc2)cc(=O)n2ncnc12,34*
C[C@H](O)C#Cc1ccc2c(c1)O[C@@H](CN(C)Cc1ccc(-c3ccccc3)cc1)[C@H](C)CN([C@H](C)CO)S2(=O)=O,45*
C[C@H]1CN([C@@H](C)CO)C(=O)c2cc(C#CCc3ccccc3)cnc2O[C@H]1CN(C)Cc1ccccn1,-4
Cc1ccc(S(=O)(=O)N(C)C[C@@H]2Oc3cc(-c4cccc(F)c4)ccc3S(=O)(=O)N([C@H](C)CO)C[C@@H]2C)cc1,3
CC(C)NC(=O)N(C)C[C@H]1Oc2ncc(C3=CCCCC3)cc2C(=O)N([C@H](C)CO)C[C@@H]1C,-6
COCC(=O)N(C)C[C@H]1Oc2cc(-c3ccc(C#N)cc3)ccc2S(=O)(=O)N([C@H](C)CO)C[C@H]1C,59*
CC(C)NC(=O)Nc1cccc2c1O[C@@H](CN(C)Cc1ccc(C(F)(F)F)cc1)[C@H](C)CN([C@H](C)CO)C2=O,-91
CNC[C@H]1Oc2cc(C#Cc3cccc(F)c3)ccc2S(=O)(=O)N([C@H](C)CO)C[C@@H]1C,9
C[C@H]1CN([C@@H](C)CO)C(=O)c2cccc(NC(=O)c3ccncc3)c2O[C@@H]1CN(C)Cc1ccc(C(F)(F)F)cc1,-108
SMILES,miR-122 inh
CCC(=O)Nc1ccc2c(c1)OC[C@H](C)N(C(=O)c1ccccn1)C[C@H](C)[C@@H](OC)CN(C)C2=O,-1
CN1/C(=C/C=C/c2n(C)c3cc([N+](=O)[O-])c([N+](=O)[O-])cc3[n+]2C)C(C)(C)c2ccccc21,38*
COCC(=O)N(C)C[C@@H]1Oc2cc(-c3ccccc3)ccc2S(=O)(=O)N([C@@H](C)CO)C[C@H]1C,5
CCC(=O)Nc1ccc2c(c1)OC[C@@H](C)N(C(=O)c1ccccc1F)C[C@H](C)[C@H](OC)CN(C)C2=O,-1
C[C@@H]1CN([C@H](C)CO)S(=O)(=O)c2ccc(C#Cc3ccc(F)cc3)cc2O[C@@H]1CN(C)S(C)(=O)=O,-22
COc1ccc(OC)c(S(=O)(=O)Nc2ccc(C(C)=O)cc2)c1,-100
